This excerpt belongs to a sample that is enriched for hits.
HT1080-NT tox: qHTS for induction of synthetic lethality in tumor cells producing 2HG: qHTS for the HT-1080-NT fibrosarcoma cell line. HT-1080-NT fibrosarcoma viability, CellTiter-Glo ATP luminescence, 48 h. Potency, µM (highest dose often 46.1 µM), without a hit: at the top dose activity, negative = less viability, hits mostly cytotoxic. actives 1.6% (n = 360,000);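 note: NT is the 2HG producing partner of a matched IDH1 knockdown line; potency is the fitted concentration of half-maximal effect; 0% = DMSO-treated cells and -100% = media-only wells without cells; nearly all actives have a fitted effect of over 55% in size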
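Luminescent CellTiter-Glo readout after 48 hours of compound exposure at 37 degrees C defined viability of HT-1080-NT cells. Activity was normalized to DMSO wells and cell-free media wells; concentration-response curves were fitted and assigned curve classes.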
IL1B secr inh: qHTS for Inhibitors of Inflammasome Signaling: IL-1-beta AlphaLISA Primary Screen; THP-1 LPS/ATP IL-1B secretion, AlphaLISA, 16 h; stronger effect = lower value; activity change, % at 57.5 µM; actives 4.7% (n = 360,000); in the data active = activity change below about -50%; inconclusive = mostly about -30% to -49%
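Secreted IL-1B measured by AlphaLISA bead assay after 16 h compound exposure of THP-1 cells; compounds (final up to 57.5 uM) added 1 h before LPS (250 ng/mL) and ATP (1.25 mM) stimulation; lower signal means less secretion.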
TDP1 cell CPT: qHTS for Inhibitors of human tyrosyl-DNA phosphodiesterase 1 (TDP1): qHTS in cells in presence of CPT. chicken DT40 Tdp1-/-;hTDP1 cells + 20 nM CPT, ATP luminescence, 48 h. Potency, µM (highest dose often 46.2 µM), without a hit: at the highest dose activity change, negative = growth inhibition, usual class: inhibitors. actives 12% (n = 420,000). AID 686979, 2013; note: potency is the fitted concentration of half-maximal effect; nearly all actives have a fitted effect of over 55% in size
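Chicken DT40 Tdp1-/- cells complemented with human TDP1, 400 cells/well, exposed to compounds plus 20 nM camptothecin for at least 48 h at 37 C; viability read as ATP content by CellTiter-Glo luminescence.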
DT40 TDP1 no CPT: qHTS for Inhibitors of human tyrosyl-DNA phosphodiesterase 1 (TDP1): qHTS in cells in absence of CPT. DT40 Tdp1-/- hTDP1 cells, no CPT, ATP luminescence, 48 h. Potency, µM (series often up to 46.2 µM), for inactives: at the top dose activity change, negative = growth inhibition, hits mostly inhibitors. actives 15% (n = 420,000). AID 686978, 2013; note: potency is the fitted concentration of half-maximal effect; nearly all actives have a fitted effect of over 55% in size
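Seeded 400 DT40-hTDP1 cells/well (vehicle DMSO, no 20 nM CPT); pinned compounds; ≥48 hr at 37 °C; CellTiter-Glo luminescence as viability measure.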
HT1080 IDH1KD tx: qHTS for induction of synthetic lethality in tumor cells producing 2HG: qHTS for the HT-1080-IDH1KD cell line; HT-1080 IDH1 knockdown viability, ATP luminescence, 48 h; Potency, µM (top dose mostly 46.1 µM), for inactives: at the top dose activity, negative = toxicity, hits mostly cytotoxic; actives 2% (n = 360,000);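 note: potency is the fitted concentration of half-maximal effect; 0% = DMSO wells and -100% = cell-free medium wells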
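Luminescent ATP read-out (CellTiter-Glo, 10 min at room temperature) after 48 h compound exposure at 37 °C gave viability of IDH1-knockdown HT-1080 cells. Activity was normalised to DMSO and cell-free wells, then fitted as concentration-response curves.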
12-LOX inh: Primary qHTS assay for inhibitors of human arachidonate 12S-lipoxygenase (ALOX12): Round 2; AID 1671190, 2021; purified 12hLO, xylenol orange hydroperoxide absorbance; actives 1.1% (n = 580,000); Potency, µM (top dose mostly 108 µM), for inactives: at the top dose activity change, negative = inhibition, actives largely listed as inhibitors; note: potency is the fitted concentration of half-maximal effect
Target sequence (P18054 whole entry, looked up): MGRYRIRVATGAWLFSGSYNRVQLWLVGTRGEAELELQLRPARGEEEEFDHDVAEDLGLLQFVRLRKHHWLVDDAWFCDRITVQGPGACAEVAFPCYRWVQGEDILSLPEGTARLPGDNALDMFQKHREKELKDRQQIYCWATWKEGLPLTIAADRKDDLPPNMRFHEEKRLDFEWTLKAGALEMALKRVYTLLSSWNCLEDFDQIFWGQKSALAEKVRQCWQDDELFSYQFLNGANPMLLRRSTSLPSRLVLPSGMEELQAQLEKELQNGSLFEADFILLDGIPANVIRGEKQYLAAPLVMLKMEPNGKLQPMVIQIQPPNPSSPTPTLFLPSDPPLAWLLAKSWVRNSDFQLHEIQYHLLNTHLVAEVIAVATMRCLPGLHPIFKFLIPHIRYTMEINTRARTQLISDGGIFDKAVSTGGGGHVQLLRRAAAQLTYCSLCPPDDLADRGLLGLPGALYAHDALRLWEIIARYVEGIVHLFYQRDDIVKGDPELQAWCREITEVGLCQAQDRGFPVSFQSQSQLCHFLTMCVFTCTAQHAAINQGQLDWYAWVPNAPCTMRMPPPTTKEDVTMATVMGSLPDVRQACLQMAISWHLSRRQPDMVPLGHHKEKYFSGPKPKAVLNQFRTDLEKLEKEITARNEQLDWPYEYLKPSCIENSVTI
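Hydroperoxide product was detected by ferrous iron/xylenol orange as the 573 to 405 nm absorbance ratio. Arachidonic acid at 40 uM (final) was turned over for 30 min at room temperature by 150 nM human 12hLO, pH 7.0 Hepes buffer, after 15 min compound preincubation.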
An asterisk follows results filed as active; ? = inconclusive; · = no result given; ! = a repeat was not active; [ ] = another dose, or the depositor's remark. Unless noted, calls come from the whole dose curve; as a rule, active = well fitted curve in the direction sought with a large enough effect; inconclusive = small, poorly fitted or top-dose-only effect, or another doubt; inactive = no such curve, though single readings can be large; an effect the other way counts as inactive or inconclusive. Unless noted, % is set by controls: 0 for no effect and ±100 for the full control effect.

SMILES | HT1080-NT tox | IL1B secr inh | TDP1 cell CPT | DT40 TDP1 no CPT | HT1080 IDH1KD tx | 12-LOX inh
C(=C\c1nc(-c2ccncc2)no1)/c1ccccc1 | 0.0% | -22.2 | -6.6% | 16.4µM* | -6.0% | 5.4%
O=C(COc1ccc(Br)cc1CO)Nc1ccc(S(=O)(=O)N2CCCC2)cc1 | -3.9% | -57.3* | ? | ? | -19.0% | -15.2%
COCCCn1c(SCC(=O)Nc2ccc3c(c2)OCCO3)nnc1-c1ccoc1C | 14.7% | -5.6 | -5.2% | -0.9% | 10.9% | -19.3%
COc1cc(/C=N/NC(=O)c2ccncc2)ccc1OCC(=O)Nc1ccc(C)c(C)c1 | -6.7% | 17.0 | ? | ? | -6.0% | -10.4%
Nc1cccn2nc(-c3ccccc3)nc12 | · | · | · | · | · | 1.3%
Cc1ccc(COC(=O)c2cc(S(=O)(=O)N3CCCCC3)ccc2N2CCOCC2)cc1 | -5.7% | -16.1 | ? | 25.9µM* | -20.2% | -14.4%
O=[N+]([O-])c1ccc(CSc2ccc(S(=O)(=O)N3CCCCCC3)cn2)cc1 | -14.3% | -8.5 | 23.1µM* | 16.4µM* | -17.4% | -1.9%
COc1ccc(CNC(=O)C[C@H]2C[C@H](C(=O)N3CCCCC3)[C@@]3(CCc4ccccc4)c4[nH]c5cc(-c6ccco6)ccc5c4CCN3C2=O)cc1OC | 3.5% | -23.7 | ? | ? | -0.5% | ·
COc1ccc(CNc2ccnc(-c3ccc(N(C)C)cc3)n2)c(OC)c1 | · | · | 25.9µM* | ? | · | ?
CCC1=C(OC(=O)N(CC)CC)N2C(=O)OC(=NCCc3c[nH]c4ccccc34)[C@]2(Cc2ccccc2)[C@H]2C1=CC[C@H]1C(=O)N(c3ccccc3)C(=O)[C@H]12 | 2.7% | -28.7 | ? | ? | -19.8% | -4.3%
O=C(ONC1=NCCCCC1)c1c(F)cccc1F | -21.5% | -7.5 | 16.4µM* | ? | -7.9% | 104.6%
O=C(Cc1cccc2ccccc12)Nc1nc2ccccc2[nH]1 | 12.6µM* | 55.5 | ? | -25.3% | 12.6µM* | 12.0%
FC(F)(F)c1cc(CCN2C(=S)NC[C@@H]2c2ccccc2)cc(C(F)(F)F)c1 | 7.2% | ? | ? | ? | 2.0% | ?
COc1ccc(-c2cc(C)no2)cc1S(=O)(=O)N(C)c1ccc(C)cc1 | ? | 24.2 | 10.3µM* | 9.2µM* | ? | -1.6%
CC(C)CNc1nc(-c2ccc(S(=O)(=O)N3CCCCCC3)cc2)cs1 | · | · | · | · | · | -5.9%
COc1cc(C)ccc1OCc1cc(C(=O)NCc2n[nH]c3c2CCC3)no1 | · | · | · | · | · | 84.3%
COCC1CCCN(Cc2ccc3c(c2)CN(C(=O)c2cc(-c4ccccc4)n[nH]2)CCO3)C1 (stereo unspecified) | · | · | ? | ? | · | 23.7%
O=C(Nc1cnc(-c2ccccc2)nc1)C1CCCC1 | · | · | · | · | · | 38.9%
CCOc1ccccc1C(=O)N(CN1CCCC1=O)c1ccc(C)c(Cl)c1 | 15.1% | 24.9 | 3.66µM* | 3.66µM* | 0.1% | -16.0%
O=[N+]([O-])c1ccc2nc(-c3ccc(Cl)cc3)[nH]c2c1 | -9.9% | ? | ? | 16.4µM* | -9.6% | 20µM*
COc1cc(-c2nc(S(=O)(=O)c3ccc(Br)cc3)c(N3CCOCC3)o2)cc(OC)c1OC | · | · | 11.6µM* | 8.2µM* | · | ?
CCN(CC)c1ccc(-c2nc(-c3ccncc3)no2)cc1[N+](=O)[O-] | · | · | 13µM* | 14.6µM* | · | -7.5%
CN(C)c1ccc(C=Cc2nccc3ccccc23)cc1 | ? | -22.2 | ? | ? | 20.6µM* | ?
CC(C)CN1C(=O)c2cccn2CC1C(=O)N1CCCC1 (stereo unspecified) | · | · | · | · | · | 14.6%
Cc1ccc2cc3c(NC(=O)c4cccnc4)nn(C)c3nc2c1 | 6.4% | -10.3 | -25.3% | 13µM* | -2.9%[9.24 µM] | -7.1%
SMILES | HT1080-NT tox | IL1B secr inh | TDP1 cell CPT | DT40 TDP1 no CPT | HT1080 IDH1KD tx | 12-LOX inh
COc1ccc2cc(/C=N/NC(=O)c3ccc(CN(c4cccc(Cl)c4Cl)S(C)(=O)=O)cc3)c(Cl)nc2c1 | ? | 14.2 | 18.4µM* | 14.6µM* | ? | 19.4%
CCC(C)Sc1ccc(-c2nc3cnccn3c2NC2CCCCC2)cc1 (stereo unspecified) | ? | -51.7*! | ? | 16.4µM* | ? | ?
CC1CCCC=CC2CC(OC(=O)CN(C)C)CC2C(O)C=CC(=O)O1 (stereo unspecified) | ? | 0.0 | 0.92µM* | 1.03µM* | 0.0291µM* | -6.7%
O=C(CN1C(=O)C(=O)c2ccccc21)OCN1C(=O)c2ccccc2C1=O | 6.0% | 11.9 | -4.9% | -7.8% | -0.3% | -13.0%
O=C(CC1C[C@H](C(=O)N2CCCCC2)[C@@]2(CCc3ccccc3)c3[nH]c4ccccc4c3CCN2C1=O)NCCc1ccccn1 (stereo partly specified) | 8.6% | ? | 23.1µM* | 16.4µM* | 6.9% | 4.9%
COc1cc(OC)c(N(C)C(=O)c2cc3c(s2)-c2ccccc2OC3)cc1Cl | · | · | 13µM* | 23.1µM* | · | -18.4%
COc1ccc(CCNC(=O)C(C(=O)c2ccc(F)cc2)n2ccccc2=O)cc1OC (stereo unspecified) | 3.6% | 11.4 | ? | 6.51µM* | 3.3% | -1.3%
Cc1n[nH]c(=S)n(/N=C/c2cccs2)c1=O | -8.8% | -6.1 | ? | 6.51µM* | 0.8% | ?
CCN(C(=O)C1CCCC1)C1CC1 | · | · | · | · | · | -12.6%
CCn1c2ccccc2c2cc(N)ccc21 | ? | -12.0 | 25.9µM* | ? | ? | ?
COc1ccccc1N1CCN(CCCCCCOc2ccc(F)cc2)CC1 | -15.5% | -22.8 | 23.1µM* | 20.6µM* | 4.3% | -30.0%
O=C(/C=C/c1ccco1)N1CCc2ccccc21 | ? | -26.6 | ? | ? | ? | ?
O=C(O)c1ccc(-c2ccc(Br)cc2)s1 | · | · | · | · | · | 9.7%
CN=c1sc(C(=O)Nc2ccccc2)c(C)n1C | -0.9% | 27.1 | -1.3% | ? | 1.7% | ?
Cc1ccccc1CN1CC2(COCC1=O)CN(c1ccccc1)C2 | · | · | · | · | · | -12.2%[176 µM]
C=CCN(C)CCCCCCOc1ccc(C(=O)c2ccc(Br)cc2)c(F)c1 | · | · | 5.01µM* | 5.01µM* | · | ·
CCC(c1nnnn1Cc1ccccc1)N(Cc1ccccc1)Cc1cc2cc(C)ccc2[nH]c1=O (stereo unspecified) | · | · | 11.2µM* | ? | · | ·
COc1ccc(-c2cc3nc4c(c(=O)n3[nH]2)CCN(C(=O)COc2ccccc2C)C4)cc1 | · | · | · | · | · | -3.1%
COc1cccc(/C=C/C(=O)Nc2cccc(C(C)=O)c2)c1OC | 4.8% | -21.4 | ? | ? | 4.0% | -9.9%
CC1CCCCN1C(=O)CSc1nnc(-c2ccccc2F)o1 (stereo unspecified) | -7.8% | -14.0 | -18.2% | -11.4% | 9.0% | 11.2%
